These results are taken from PubChem BioAssay (NCATS).

Records with an inconclusive call do not appear. Calls of active or inactive are those of the source. Unless noted, calls come from the whole dose curve; as a rule, active = well fitted curve in the direction sought with a large enough effect; inconclusive = small, poorly fitted or top-dose-only effect, or another doubt; inactive = no such curve, though single readings can be large; an effect the other way counts as inactive or inconclusive.

Assay [1] can be described thus: qHTS profiling for inhibitors of Plasmodium falciparum (DD2) proliferation (AID 743323; call rule not given here). Particulars: lower = more inhibition; at 28.7 µM (top of the series) unless noted. In a few lines: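 Parasite DNA quantified by SYBR Green fluorescence (ex 485, em 535 nm) after saponin/Triton lysis and overnight dark incubation. Cultures: 0.3% parasitemia, 2.5% hematocrit, 72 h, 37 C; data scaled between DMSO and 0.29 uM artemisinin.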

Assay [2] can be described thus: qHTS profiling for inhibitors of Plasmodium falciparum (HB3) proliferation (AID 743324).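 Note: 100% = DMSO vehicle wells and 0% = artemisinin-treated control wells.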 Conditions: Plasmodium falciparum HB3 blood-stage proliferation; at 28.7 µM (top of the series) unless noted. In short, it runs like this: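 P. falciparum HB3 grown in erythrocytes (0.3% parasitemia, 2.5% hematocrit final) with compound for 72 h at 37 C, 5% CO2. Parasite DNA detected by SYBR Green after saponin/triton lysis overnight; normalized to 0.29 uM artemisinin and DMSO.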

The nature of assay [3]: qHTS profiling of the MIPE4 collection as inhibitors of Plasmodium falciparum (3D7) proliferation (AID 743344; call rule not given here;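 note: scaled between DMSO vehicle wells and 0.29 µM artemisinin as full inhibition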). Particulars: P. falciparum 3D7 in erythrocytes, SYBR Green DNA fluorescence, 72 h; at 28.5 µM (top of the series) unless noted. In short, it runs like this: (§1)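 Erythrocytes infected with P. falciparum (0.3% parasitemia, 2.5% hematocrit) incubated with compounds 72 h at 37 C, 5% CO2. Lysis with saponin/Triton buffer containing SYBR Green I, overnight at room temperature in the dark; DNA fluorescence (485/535 nm) normalised to 0.29 uM artemisinin and DMSO.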
For orientation: qHTS replaces the single test concentration by a dilution series.

Assay [4] can be described thus: qHTS profiling of the MIPE4 collection as inhibitors of Plasmodium falciparum (DD2) proliferation (AID 743345; call rule not given here). Particulars: P. falciparum Dd2 in erythrocytes, SYBR Green DNA, 72 h; at 28.5 µM (top of the series) unless noted. In short, it runs like this:
as §1

Assay [5] can be described thus: High-throughput drug toxicity screening in the BPDCN cell line Gen2.2 (AID 1224824; call rule not given here;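 note: cells exposed to compounds for 48 h before reading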). Conditions: Gen2.2 BPDCN cells; at 45.8 µM (top of the series) unless noted. In short, it runs like this:
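Seed 500 exponentially growing Gen2.2 cells/well; add compounds by pin tool; incubate 48 h, 37 °C, 5% CO2; add CellTiter-Glo, 15 min RT; read luminescence. % activity vs DMSO (100%) and bortezomib (0%).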

Assay [6] is described as follows: High-throughput drug toxicity screening in the BPDCN cell line Cal-1 (AID 1224825; call rule not given here). Particulars: Cal-1 BPDCN cell viability, qHTS; at 45.8 µM (top of the series) unless noted. In a few lines:
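Exponentially growing Cal-1 cells, 500 per well in phenol red-free RPMI with 10% FBS, were exposed to compounds for 48 h at 37 °C, 5% CO2. Viability was read by CellTiter-Glo luminescence and normalised to DMSO (100%) and 9.2 uM bortezomib (0%).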

Assay [7] can be described thus: qHTS assay for measurement of the activity of small molecule inhibitors on Zika virus induced Caspase-3 activity in human iPSC derived neural progenitor cells (hNPCs) (AID 1224857). Note: % of control where 0% means no effect; nearly all actives have a fitted effect of over 65% in size. In short, it runs like this:
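Caspase-3/7 induction by a 6-hour ZIKV infection was quantified with a luminescent Caspase-Glo 3/7 reagent incubated 30 minutes at room temperature. Compounds were preincubated with hNPCs for 1 hour; inhibition was calculated against uninfected and infected control wells.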

Assay [8] is described as follows: qHTS assay for measurement of the activity of small molecule inhibitors on Zika virus induced Caspase-3 activity in human astrocytoma cells (AID 1224859).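 Note: plate controls were ZIKV-infected untreated cells for no effect and uninfected cells for full effect.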 In short, it runs like this: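 In SNB-19 cells plated at 250 cells/well and grown 16-20 h, compounds were applied 1 h before ZIKV (2 FFU/cell). Six hours later caspase-3/7 luminescence was recorded.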
Assay [9] in a line: qHTS Screen of the MIPE 4.0 Collection Against Ewings Sarcoma (RDES) (AID 1259252). Note: nearly all actives have a fitted effect of over 35% in size. Note: potency is the fitted concentration of half-maximal effect. In a few lines: (§2)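 Compound titrations go onto adherent log-phase cells 4 h after seeding, incubate 48 h at 37C, then CellTiter-Glo luminescence reports viability relative to DMSO and cell-free controls.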
The nature of assay [10]: qHTS Screen of the MIPE 4.0 Collection Against Ewings Sarcoma (TC32) (AID 1259256).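 Note: 100% = DMSO-treated cells and 0% = medium-only wells without cells; nearly all actives have a fitted effect of over 45% in size.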 In a few lines: as §2
Assay [11] can be described thus: Identifying Small Molecule Inhibitors of Pancreatic Cancer Stem Cells (Panc1, Spheroid) (AID 1259359).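 Note: potency is the fitted concentration of half-maximal effect; compound exposure lasted 48 h before reading.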 In short, it runs like this:
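Viability is scored by CellTiter-Glo luminescence 48 h after dosing, expressed as percent activity against vehicle and no-cell references. Spheroid formats rely on cells cultured 14 days in stem cell media beforehand.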

Assay [12] in a line: qHTS profiling of the MIPE4 collection as inhibitors of Plasmodium falciparum (DD2) proliferation (Rep 2) (AID 743346; call rule not given here). Conditions: P. falciparum Dd2 in erythrocytes, SYBR Green DNA, 72 h; at 28.5 µM (top of the series) unless noted. In short, it runs like this:
as §1

The nature of assay [13]: qHTS profiling of the MIPE4 collection as inhibitors of Plasmodium falciparum (HB3) proliferation (AID 743347; call rule not given here;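 note: plate controls were DMSO vehicle wells for no effect and artemisinin wells for full effect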). Conditions: P. falciparum HB3 in erythrocytes, SYBR Green DNA, 72 h; at 28.5 µM (top of the series) unless noted. In short, it runs like this: as §1
Assay [14] can be described thus: qHTS Screen of the MIPE 4.0 Collection Against Ewings Sarcoma (EW8) (AID 1259255). Note: potency is the fitted concentration of half-maximal effect; nearly all actives have a fitted effect of over 35% in size. In a few lines:
as §2

Consider `Cc1ccc(C(=O)N(CCCN)[C@@H](c2nc3cc(Cl)ccc3c(=O)n2Cc2ccccc2)C(C)C)cc1`, for which the activity, percent of control in assay [1] came out at 0.933%. For the same compound, the remaining proliferation (% of control), lower = more inhibition in [2] came out at 0.0585%. This compound had a parasite growth, % of DMSO control in assay [3] of 4.61%. Also, in assay [4], the parasite growth remaining, % of DMSO control (lower = more inhibition) is 7.03%. In addition, the cell viability, % of control (lower = more cytotoxic) in [5] turned out to be 4.1%. In addition, the viability (% of control) in [6] was determined as 3.23%. Besides, the Potency entry in assay [7], in [8] and in [10] was “inactive” in each case. The Potency in assay [9] was 1.7 nM (active); in assay [11] it was 3 nM (active).

With `CCC(=O)OCC(=O)[C@@]1(OC(=O)CC)[C@@H](C)C[C@@H]2[C@H]3CCC4=CC(=O)C=C[C@]4(C)[C@@]3(F)[C@@H](O)C[C@@]21C`, the parasite growth, % of DMSO control in assay [3] is 12%. In [12], this compound showed a parasite growth, % of control (lower = inhibition) of 39.1%. Moreover, the cell viability, % of control (lower = more cytotoxic) in assay [5] is 17.4%. The same compound had a viability (% of control) in assay [6] of 15%. Moreover, the Potency result in assay [7], in assay [8], in assay [9] and in assay [10] was “inactive” in each case.

Take `C[C@@]1(C(=O)Nc2ccc(F)nc2)CCCN1c1nc(Nc2cc(C3CC3)[nH]n2)c2cccn2n1`: the parasite growth, % of DMSO control in assay [3] amounted to 10.3%. For the same compound, in assay [4], the parasite growth remaining, % of DMSO control (lower = more inhibition) amounted to 14.6%. The parasite growth, % of control (lower = inhibition) in [12] amounted to 23.8%. For the same compound, in [13], the growth, % of control is 4.94%. The cell viability, % of control (lower = more cytotoxic) in [5] came out at 131%. The compound further showed a viability (% of control) in assay [6] of 17.3%. Moreover, the Potency entry in [7] and in assay [8] was “inactive” throughout. In addition, the values for the Potency in assay [9] and in assay [14] were 2640 nM (active) and 1050 nM (active), respectively.

Consider `Cc1nc2c([nH]1)CCN(C(=O)c1ccc(NC(=O)c3ccccc3-c3ccccc3)cc1)c1ccccc1-2`, for which, in [3], the parasite growth, % of DMSO control is 5.23%. Also, the parasite growth remaining, % of DMSO control (lower = more inhibition) in [4] stood at 8.18%. The parasite growth, % of control (lower = inhibition) in assay [12] turned out to be 13.3%. Besides, in assay [13], the growth, % of control was found to be 9.61%. Also, the cell viability, % of control (lower = more cytotoxic) in [5] was 48.7%. For the same compound, the viability (% of control) in assay [6] came out at 55.1%. In addition, the Potency result in [7], in assay [8], in [9] and in assay [10] was “inactive” each time.

In the case of `Cc1cn([C@@H]2C[C@@H](O)[C@H](CO)O2)c(=O)[nH]c1=O`, in assay [5], the cell viability, % of control (lower = more cytotoxic) was determined as 159%. Besides, in assay [6], the viability (% of control) amounted to 69.5%. In addition, the Potency entry in [7], in [8], in assay [9] and in assay [10] was “inactive” each time.

For `CNC(=O)c1ccc2c(C(=Nc3cccc(CN(C)C)c3)c3ccccc3)c(O)[nH]c2c1`, the parasite growth, % of DMSO control in assay [3] is 19.9%. For the same compound, the parasite growth remaining, % of DMSO control (lower = more inhibition) in assay [4] was determined as 18.6%. Moreover, the cell viability, % of control (lower = more cytotoxic) in assay [5] stood at 4.19%. Besides, the viability (% of control) in assay [6] was 19.6%. For the same compound, the Potency entry in assay [7], in assay [8] and in assay [10] was “inactive” each time. The Potency in assay [9] is 16600 nM (active).

`N#Cc1ccc(Oc2ccc3c(c2)COB3O)cc1` gave a parasite growth, % of DMSO control in assay [3] of 35.7%. For the same compound, the parasite growth remaining, % of DMSO control (lower = more inhibition) in assay [4] was 91.9%. In [12], the parasite growth, % of control (lower = inhibition) stood at 38.3%. In [13], this compound returned a growth, % of control of 24.2%. In addition, in [5], the cell viability, % of control (lower = more cytotoxic) was 210%. The compound also had a viability (% of control) in assay [6] of 98.9%. For the same compound, the Potency entry in [7], in assay [8], in assay [9] and in assay [10] was “inactive” throughout.
